Data: PubChem BioAssay AID1159580 (chemical genetic matrix, 2015)
The whole screen tested about 5,500 compounds, of which about 2,000 (36%) were called active. Inconclusive results (about 18%) are left out. No stated cut-off is given here; in the data, active means normalized growth mostly below about 0.91 (no sharp cut-off); inconclusive means no clear call, values can overlap the other calls; inactive means mostly above about 0.92. The list shows a part of the results.

Assay: chemical genetic growth profiling, strain panel (AID 1159580);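 further: tested at 20 µM; growth read once vehicle control cultures reached saturation at 30 °C; 1 = growth at the plate median or of vehicle wells; lower values mean less growth of the strain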
Conditions: growth OD

Measured: normalized growth

CCCCCCC(C)OC(=O)COc1ccc(Cl)cc1Cl (configuration not stated)
inactive: S. cerevisiae deletion strains, locus YJR075W, strain HOC1, active compounds read low 0.931 | S. cerevisiae deletion strains, locus YKL009W, strain mrt4, active compounds read low 0.992 | S. cerevisiae deletion strains, locus YKL068W, active compounds read low 0.998 | S. cerevisiae deletion strains, locus YKL085W, strain MDH1 (second series), active compounds read low 0.984 | S. cerevisiae deletion strains, locus YKL085W, strain MDH1, active compounds read low 0.984 | S. cerevisiae deletion strains, locus YKL160W, strain elf1, active compounds read low 0.996 | S. cerevisiae deletion strains, locus YKL190W, strain CNB1, active compounds read low 0.997 | S. cerevisiae deletion strains, locus YKR001C, strain vps1, active compounds read low 0.998 | S. cerevisiae deletion strains, locus YKR026C, strain gcn3, active compounds read low 0.989 | S. cerevisiae deletion strains, locus YKR091W, strain srl3, active compounds read low 0.993 | S. cerevisiae deletion strains, locus YLL001W, strain dnm1, active compounds read low 0.991 | S. cerevisiae deletion strains, locus YLL026W, active compounds read low 0.986 | S. cerevisiae deletion strains, locus YLL041C, strain sdh2, active compounds read low 0.994 | S. cerevisiae deletion strains, locus YLR027C, strain aat2, active compounds read low 0.995 | S. cerevisiae deletion strains, locus YLR039C, strain RIC1, active compounds read low 0.893 | S. cerevisiae deletion strains, locus YLR058C, strain SHM2, active compounds read low 0.996 | S. cerevisiae deletion strains, locus YLR102C, strain apc9, active compounds read low 1 | S. cerevisiae deletion strains, locus YLR113W, strain HOG1, active compounds read low 0.961 | S. cerevisiae deletion strains, locus YLR221C, strain rsa3, active compounds read low 0.989 | S. cerevisiae deletion strains, locus YLR258W, strain gsy2, active compounds read low 0.981 | S. cerevisiae deletion strains, locus YLR262C, strain YPT6 (second series), active compounds read low 0.971 | S. cerevisiae deletion strains, locus YLR262C, strain YPT6, active compounds read low 0.983 | S. cerevisiae deletion strains, locus YLR268W, strain sec22, active compounds read low 0.997 | S. cerevisiae deletion strains, locus YLR320W, strain mms22, active compounds read low 0.982 | S. cerevisiae deletion strains, locus YLR330W, strain CHS5, active compounds read low 0.992 | S. cerevisiae deletion strains, locus YLR342W, strain FKS1 (second series), active compounds read low 1.01 | S. cerevisiae deletion strains, locus YLR342W, strain FKS1, active compounds read low 0.987 | S. cerevisiae deletion strains, locus YLR357W, strain rsc2, active compounds read low 1.01 | S. cerevisiae deletion strains, locus YLR370C, strain arc18, active compounds read low 0.994 | S. cerevisiae deletion strains, locus YLR371W, strain rom2, active compounds read low 0.997 | S. cerevisiae deletion strains, locus YLR384C, strain iki3, active compounds read low 0.993 | S. cerevisiae deletion strains, locus YLR418C, strain cdc73, active compounds read low 0.965 | S. cerevisiae deletion strains, locus YML016C, strain PPZ1, active compounds read low 0.997 | S. cerevisiae deletion strains, locus YML032C, strain rad52, active compounds read low 1.01 | S. cerevisiae deletion strains, locus YML120C, strain ndi1, active compounds read low 0.983 | S. cerevisiae deletion strains, locus YML124C, strain tub3, active compounds read low 0.998 | S. cerevisiae deletion strains, locus YMR058W, strain fet3, active compounds read low 0.994 | S. cerevisiae deletion strains, locus YMR078C, strain ctf18, active compounds read low 1.01 | S. cerevisiae deletion strains, locus YMR125W, strain sto1, active compounds read low 0.983 | S. cerevisiae deletion strains, locus YMR129W, active compounds read low 0.994 | S. cerevisiae deletion strains, locus YMR205C, strain PFK2, active compounds read low 0.968 | S. cerevisiae deletion strains, locus YMR223W, strain ubp8, active compounds read low 0.989 | S. cerevisiae deletion strains, locus YMR231W, strain pep5, active compounds read low 0.993 | S. cerevisiae deletion strains, locus YMR263W, strain SAP30, active compounds read low 0.984 | S. cerevisiae deletion strains, locus YMR307W, strain GAS1, active compounds read low 0.869 | S. cerevisiae deletion strains, locus YNL067W, strain RPL9B, active compounds read low 0.985 | S. cerevisiae deletion strains, locus YNL071W, strain lat1, active compounds read low 0.982 | S. cerevisiae deletion strains, locus YNL128W, strain TEP1, active compounds read low 0.987 | S. cerevisiae deletion strains, locus YNL153C, strain GIM3, active compounds read low 0.996 | S. cerevisiae deletion strains, locus YNL183C, strain NPR1, active compounds read low 0.96 | S. cerevisiae deletion strains, locus YNL209W, strain ssb2, active compounds read low 0.995 | S. cerevisiae deletion strains, locus YNL233W, strain BNI4, active compounds read low 0.989 | S. cerevisiae deletion strains, locus YNL248C, strain rpa49, active compounds read low 0.984 | S. cerevisiae deletion strains, locus YNL250W, strain rad50, active compounds read low 1 | S. cerevisiae deletion strains, locus YNL271C, strain bni1, active compounds read low 1 | S. cerevisiae deletion strains, locus YNL298W, strain CLA4, active compounds read low 1 | S. cerevisiae deletion strains, locus YNL307C, strain MCK1, active compounds read low 0.993 | S. cerevisiae deletion strains, locus YNL322C, strain KRE1 (second series), active compounds read low 0.992 | S. cerevisiae deletion strains, locus YNL322C, strain KRE1, active compounds read low 0.992 | S. cerevisiae deletion strains, locus YNR049C, strain mso1, active compounds read low 0.984 | S. cerevisiae deletion strains, locus YNR052C, strain pop2, active compounds read low 1.01 | S. cerevisiae deletion strains, locus YOL006C, strain TOP1, active compounds read low 0.905 | S. cerevisiae deletion strains, locus YOL012C, strain htz1 0.707 | S. cerevisiae deletion strains, locus YOL147C, strain pex11, active compounds read low 1 | S. cerevisiae deletion strains, locus YOR001W, strain rrp6, active compounds read low 0.995 | S. cerevisiae deletion strains, locus YOR061W, strain CKA2, active compounds read low 0.981 | S. cerevisiae deletion strains, locus YOR069W, strain VPS5, active compounds read low 0.979 | S. cerevisiae deletion strains, locus YOR070C, strain gyp1, active compounds read low 0.985 | S. cerevisiae deletion strains, locus YOR080W, strain dia2, active compounds read low 0.995 | S. cerevisiae deletion strains, locus YOR083W, strain WHI5, active compounds read low 0.999 | S. cerevisiae deletion strains, locus YOR106W, strain vam3, active compounds read low 0.958 | S. cerevisiae deletion strains, locus YOR136W, strain idh2, active compounds read low 1.01 | S. cerevisiae deletion strains, locus YOR144C, strain elg1, active compounds read low 1.01 | S. cerevisiae deletion strains, locus YOR184W, strain ser1, active compounds read low 0.991 | S. cerevisiae deletion strains, locus YOR231W, strain MKK1, active compounds read low 1.04 | S. cerevisiae deletion strains, locus YOR265W, strain rbl2, active compounds read low 0.991 | S. cerevisiae deletion strains, locus YOR270C, strain vph1, active compounds read low 0.953 | S. cerevisiae deletion strains, locus YOR290C, strain snf2, active compounds read low 0.995 | S. cerevisiae deletion strains, locus YOR316C, strain cot1, active compounds read low 1 | S. cerevisiae deletion strains, locus YPL051W, strain arl3, active compounds read low 0.989 | S. cerevisiae deletion strains, locus YPL055C, strain LGE1, active compounds read low 0.94 | S. cerevisiae deletion strains, locus YPL078C, strain atp4, active compounds read low 0.988 | S. cerevisiae deletion strains, locus YPL106C, strain sse1, active compounds read low 1.01 | S. cerevisiae deletion strains, locus YPL240C, strain hsp82, active compounds read low 1 | S. cerevisiae deletion strains, locus YPL241C, strain CIN2, active compounds read low 0.995 | S. cerevisiae deletion strains, locus YPL256C, strain CLN2, active compounds read low 1.01 | S. cerevisiae deletion strains, locus YPR119W, strain clb2, active compounds read low 1 | S. cerevisiae deletion strains, locus YPR141C, strain kar3, active compounds read low 0.995 | S. cerevisiae deletion strains, locus YPR163C, strain tif3, active compounds read low 1.01 | S. cerevisiae deletion strains, locus YPR167C, strain met16, active compounds read low 1 | S. cerevisiae deletion strains, strain wtn01, active compounds read low 1 | S. cerevisiae strains, strain wild type, active compounds read low 0.981
